Screening results from PubChem BioAssay.
Compounds with a hit are over-represented: about 4.2% of the library has one in this group of screens.
MITF TRPM1 HTS: activators of MITF-driven TRPM1 promoter reporter, primary screen, cell-based, SK-MEL-5, luciferase, single point; SK-MEL-5 TRPM1-promoter luciferase, 24 h; % of positive control, neutral wells = 0; activation, % at 12.5 µM; 300,000 tested, 0.75% active; AID 588334, 2011;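 active = mean activation of at least 80% with every replicate also reaching 80%; inconclusive = mean reaches 80% but some replicate falls short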
Wnt bcat act: Wnt/beta-catenin pathway activators, primary screen, cell-based, plate reader, single point | Wnt/beta-catenin reporter cell assay, activator | activation, % at 9.35 µM | 300,000 tested, 1.2% active; in the data active = activation above about 30%, passing the limit was not always enough; inconclusive = no clear call, values can overlap the other calls
esBAF inh: Bmi1 luciferase reporter increase in mESCs, primary screen, esBAF inhibitor project, mouse ES cells, Bmi1 luciferase knock-in, single point; 350,000 tested, 2% active; reporter increase, % at 12.5 µM; 24 h; 100% = twice the neutral-well signal; in the data active = activation above about 40%; inconclusive = no clear call, values can overlap the other calls;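 also: a rise in the Bmi1 reporter signal indicates esBAF inhibition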
FXN GAA850 act: FXN promoter activators, primary screen, cell-based, luciferase luminescence, HEK293 lucGAA850; AID 540364, 2011; 360,000 tested, 0.56% active; HEK293 lucGAA850 FXN promoter luciferase reporter, 24 h; percent of 10 µM SAHA response; activation, % at 6 µM;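 active = activation above the average of all compounds screened plus 3 SD, cutoff fixed separately per campaign, cut at about 7.5% in these data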
AHR activator: AHR activators, primary screen, cell-based, luminescence, luciferase reporter, human. 320,000 tested, 2.5% active. AHR-responsive luciferase reporter cells. Aryl hydrocarbon receptor (Homo sapiens), P35869. activation, % at 5 µM; in the data active = activation above about 47%
Each line names hits and unclear results; the compound was inactive in the other large screens.

CS(=O)(=O)Nc1ccc2c(c1)[C@H]1C[C@@H](CC(=O)NCc3cccnc3)O[C@@H](CO)[C@H]1O2	none (no result: MITF TRPM1 HTS, Wnt bcat act, FXN GAA850 act, AHR activator)
O=C(OCC(=O)c1cccs1)c1ccccc1	esBAF inh 47
CC1CCCN(C(=O)c2ccc(Cl)c(S(=O)(=O)N3CCCCCC3)c2)C1 (stereo not drawn)	esBAF inh 58
CCc1ccc(C(=O)CCC2CCCCC2=O)cc1 (stereo not drawn)	MITF TRPM1 HTS 89 (no result: Wnt bcat act)
Cc1ccnc(NC(=O)COc2ccccc2[N+](=O)[O-])c1	none (no result: Wnt bcat act, esBAF inh, AHR activator)
O=C(OC1CCCCC1)c1ccc(NC(=O)C2CCCCC2)cc1	none (no result: Wnt bcat act, esBAF inh)
Cc1nn(-c2ccccn2)c2nc(-c3cccs3)cc(C(=O)NCc3ccco3)c12	none (no result: Wnt bcat act, esBAF inh)
Cc1ccc(NC(=O)CSc2nccn2Cc2ccco2)cc1	esBAF inh 56
COc1ccc(CNC(=O)c2ccc3ccccc3n2)cc1	esBAF inh 82 (no result: MITF TRPM1 HTS)
COc1ccc(O)c(/C=N/Nc2nc(C)cc(-c3ccccc3)n2)c1	none
Cc1ccc(-c2nc3cc(NC(=O)C(C)C)ccc3o2)cc1	none (no result: Wnt bcat act)
CN1c2ccc(-c3ccccc3F)cc2[C@H]2[C@H](CCN2C(=O)Nc2ccc(F)cc2)[C@H]1CO	none (no result: MITF TRPM1 HTS, Wnt bcat act, FXN GAA850 act, AHR activator)
N#Cc1c(C(F)(F)F)cc(-c2ccccc2)nc1SCCN1CCOCC1	AHR activator 55.4
CC(C)COC(=O)c1ccc(NC(=O)C2C3CCC(C3)C2C(=O)O)cc1 (stereo not drawn)	esBAF inh 58
CCCC(=O)Nc1ccc2c(c1)C(=O)N(C)[C@H]1CC[C@@H](CC(=O)Nc3cn(C)nc3C)O[C@H]1CO2	none (no result: MITF TRPM1 HTS, Wnt bcat act, FXN GAA850 act, AHR activator)
COc1ccccc1/C=C/C(=O)Nc1nc(N)n(-c2ccccc2)n1	AHR activator 78.1
COc1ccccc1Nc1nc(-c2sc(NC(=O)c3ccco3)nc2C)cs1	AHR activator 79
COc1ccc(NC(=O)N(C)C[C@H]2Oc3ccc(NC(=O)Cn4cnnn4)cc3CC(=O)N([C@@H](C)CO)C[C@H]2C)cc1	none (no result: MITF TRPM1 HTS, Wnt bcat act, FXN GAA850 act, AHR activator)
O=C(Nc1cc2c(cc1Br)OCCCO2)c1ccccc1	Wnt bcat act 52.0 (no result: esBAF inh)
O=C(Nc1cc2c(cc1Cl)OCCCO2)c1ccc(F)cc1	Wnt bcat act 50.9 (no result: esBAF inh)
COc1ccc(C(=O)/C=C/N(C)C)cc1OC	none (no result: Wnt bcat act)
Cc1nc(NC(=O)c2ccccc2)sc1-c1csc(Nc2ccc(Cl)cc2)n1	AHR activator 59 (no result: MITF TRPM1 HTS, Wnt bcat act, esBAF inh, FXN GAA850 act)
Cc1nc(N)sc1-c1csc(Nc2cccc(O)c2)n1	AHR activator 71.3
Cc1ccc2c(C)c(C(=O)N(C)C(C)c3ccon3)oc2c1C (stereo not drawn)	MITF TRPM1 HTS 109, Wnt bcat act inconclusive, esBAF inh 51
O=C(CSc1nc2ccccc2s1)c1ccc(O)cc1O	esBAF inh 50.5
CSc1ccccc1OCc1cc(C(=O)NCCc2ccco2)no1	esBAF inh 65.0
COc1ccc2nc3sc(C(=O)NCCCN4CCc5ccccc5C4)cc3cc2c1	esBAF inh 73
CN(Cc1ccccc1)C(=O)c1ccco1	none
O=C(NCCO)c1cccc(Cl)c1	none (no result: MITF TRPM1 HTS, Wnt bcat act)
N#Cc1c(C(F)(F)F)cc(-c2ccco2)nc1SCc1ccccn1	AHR activator 60.1 (no result: Wnt bcat act)
O=C(NN=C1CCCC1)c1n[nH]c2c1CCC2	none (no result: esBAF inh)
COc1cccc(-c2cc3c(-n4cccc4)ncnc3o2)c1	AHR activator 56 (no result: Wnt bcat act)
C[C@H](CO)N1C[C@H](C)[C@@H](CN(C)C(=O)c2ccncc2)Oc2cc(C#CC3(O)CCCC3)ccc2S1(=O)=O	none (no result: MITF TRPM1 HTS, Wnt bcat act, FXN GAA850 act, AHR activator)
CCOc1ccccc1NC(=S)NC(=O)c1ccco1	none (no result: AHR activator)
Cc1cc2cc(OCc3ccccc3)ccc2n1C	none (no result: MITF TRPM1 HTS)
CSc1ccc(-c2sc(Nc3ccccc3)n[n+]2-c2ccccc2)cc1	AHR activator 65 (no result: Wnt bcat act, esBAF inh)
Cc1cc(/C=C2/C(=O)NN(c3ccccc3)C2=O)c(C)n1-c1ccc(O)cc1	none (no result: esBAF inh)
CN1C2=CC=CC=CC2=[N+](C)C12C([N+](=O)[O-])=CC(=[N+]([O-])[O-])C=C2[N+](=O)[O-] (stereo not drawn)	Wnt bcat act 106.3 (no result: MITF TRPM1 HTS)
Cc1nn(-c2nc3ccccc3s2)c(N)c1-c1ccccc1	MITF TRPM1 HTS inconclusive, Wnt bcat act inconclusive, esBAF inh 94.6
CCCc1ccc(-c2csc(NC(=O)C3=COCCO3)n2)cc1	esBAF inh 65
